“And” between values parts separate entries of the source, which are not always exact repeats. Identical values can stand only once. Results filed as inconclusive are left out. The source made the active and inactive calls. Unless noted, the call rests on the fitted dose curve; in most records, active means well fitted curve in the direction sought with a large enough effect; inconclusive means small, poorly fitted or top-dose-only effect, or another doubt; inactive means no such curve, though single readings can be large; an effect the other way counts as inactive or inconclusive.
How the values were obtained:
[1] = Primary qHTS for inhibitors of nuclear receptor binding SET domain protein 2 (NSD2) in an isogenic RCH-ACV NSD2 p.E1099K mutant (9B) (AID 1645876); further: nearly all actives have a fitted effect of over 70% in size
[2] = Primary qHTS for inhibitors of nuclear receptor binding SET domain protein 2 (NSD2) in an RCH-ACV wild type WT cells (2C) (AID 1645877); further: nearly all actives have a fitted effect of over 70% in size
[3] = biological target: Catechol O-methyltransferase (Homo sapiens) (UniProt P21964); assay: Confirmatory Screen for Target Class Profiling of Small Molecule Inhibitors of Methyltransferases (AID 1745852; calls by dose curve; on activity change, negative = inhibition: on the % scale 0 is the no-effect control and ±100 the full control effect); conditions: MTase-Glo luminescence, SAH detection, recombinant enzyme; measured here: COMT max response; stronger effect = lower value
Sequence of Catechol O-methyltransferase (Homo sapiens) (P21964 whole entry, looked up): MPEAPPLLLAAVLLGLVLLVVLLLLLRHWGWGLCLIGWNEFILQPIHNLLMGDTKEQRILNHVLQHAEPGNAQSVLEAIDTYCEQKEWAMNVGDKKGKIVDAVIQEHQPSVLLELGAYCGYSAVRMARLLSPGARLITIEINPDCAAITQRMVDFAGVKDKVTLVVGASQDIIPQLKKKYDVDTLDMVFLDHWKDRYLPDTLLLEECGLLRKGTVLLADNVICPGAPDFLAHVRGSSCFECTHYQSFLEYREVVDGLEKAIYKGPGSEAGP

[4] = biological target: Guanidinoacetate N-methyltransferase (Homo sapiens) (UniProt Q14353); assay: as above; conditions: activity change, negative = inhibition: at 57.3 µM (top of the series) unless noted
[5] = biological target: Nicotinamide N-methyltransferase (Homo sapiens) (UniProt P40261); assay: as above; conditions: MTase-Glo luminescence, SAH detection, recombinant enzyme; measured here: NNMT max response; stronger effect = lower value
Sequence of Nicotinamide N-methyltransferase (Homo sapiens) (P40261 whole entry, looked up): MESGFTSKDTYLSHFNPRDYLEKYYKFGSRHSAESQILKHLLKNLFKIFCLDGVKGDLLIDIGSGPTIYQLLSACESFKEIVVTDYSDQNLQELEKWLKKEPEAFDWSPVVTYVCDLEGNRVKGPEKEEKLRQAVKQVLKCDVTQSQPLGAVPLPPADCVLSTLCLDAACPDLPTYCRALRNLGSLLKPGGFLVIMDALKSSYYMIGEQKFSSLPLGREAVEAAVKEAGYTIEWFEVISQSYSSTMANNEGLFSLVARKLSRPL

[6] = biological target: Phenylethanolamine N-methyltransferase (Homo sapiens) (UniProt P11086); assay: as above; conditions: MTase-Glo luminescence, SAH detection, recombinant enzyme; measured here: PNMT max response; stronger effect = lower value
Sequence of Phenylethanolamine N-methyltransferase (Homo sapiens) (P11086 whole entry, looked up): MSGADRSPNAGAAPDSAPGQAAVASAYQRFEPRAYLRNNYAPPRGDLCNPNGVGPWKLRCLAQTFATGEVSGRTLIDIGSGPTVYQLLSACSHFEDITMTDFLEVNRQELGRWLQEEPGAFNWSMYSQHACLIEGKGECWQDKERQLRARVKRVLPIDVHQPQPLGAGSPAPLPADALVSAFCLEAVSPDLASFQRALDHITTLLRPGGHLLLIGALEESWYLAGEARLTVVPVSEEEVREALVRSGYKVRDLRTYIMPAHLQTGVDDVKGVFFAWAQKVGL
Potency means the concentration at half of the fitted maximal effect.

| SMILES | Potency [1] | Potency [2] | activity [3] [%] | activity change, negative = inhibition [4] | activity [5] [%] | activity [6] [%] | Potency [4] |
| --- | --- | --- | --- | --- | --- | --- | --- |
| CN(C)CC1CCn2c(c(C3=C(c4cn(C)c5ccccc45)C(=O)NC3=O)c3ccccc32)C1 (configuration not stated) | 7.28 µM (active) | 5.15 µM (active) | -13.6 | -2.82% | -44.5 | -10.7 |  |
| Fc1ccc2[nH]ccc2c1-c1nc(N2CCOCC2)c2sc(CN3CCN(CC4CC4)CC3)cc2n1 | 205 nM (active) and 3.72 µM (active) | 365 nM (active) and 833 nM (active) | -1.17 | 0% | -62.5 | -22.1 |  |
| COCC(c1ccc(C(F)(F)F)cc1)N1CCN(C2(C)CCN(C(=O)c3c(C)ncnc3C)CC2)CC1C (configuration not stated) | inactive | inactive |  |  |  |  |  |
| CC1(C)CC[C@]2(C(=O)O[C@@H]3O[C@H](CO)[C@@H](O)[C@H](O)[C@H]3O)CC[C@]3(C)C(=CCC4[C@@]5(C)CC[C@H](O[C@@H]6O[C@H](C(=O)O)[C@H](O)[C@H](O)[C@H]6O)C(C)(C)C5CC[C@]43C)[C@@H]2C1 (some centres not stated) | 6.08 µM (active) | 5.41 µM (active) | -55 | -1.02% [at 19.1 µM] | -9.04 | -2.05 |  |
| Cc1nnc(C[C@@H]2C=C(c3ccc(Cl)cc3)c3ccccc3-n3c(C)nnc32)o1 | 0.332 µM (active) | 0.296 µM (active) | -1.31 |  | -21 | 3.69 | inactive |
| CC(C)C[C@H](C(=O)O)c1cc(-c2ccc(C(F)(F)F)cc2)cc(-c2ccc(C(F)(F)F)cc2)c1 | 9.16 µM (active) | 11.5 µM (active) | -6.76 |  | -40.6 | -16.1 | 48.2 µM (active) |
| O=C(NCCCc1ccccc1)c1cccc(-c2cc(O)c3ncccc3c2)c1 | 12.9 µM (active) | 3.65 µM (active) | -82.7 | -1.73% | -28.1 | 4.23 |  |
| Nc1nc2c(nc(Br)n2[C@@H]2O[C@@H]3COP(=O)(O)O[C@H]3[C@H]2O)c(=O)[nH]1 | inactive | inactive |  |  |  |  |  |
| Cc1[nH]c2ccccc2c1CCNCc1ccc(/C=C/C(=O)NO)cc1 | 18.3 nM (active) and 52.5 nM (active) | 18.3 nM (active) and 52.5 nM (active) | 16.3 | -2.13% | -6 | -2.09 |  |
| Nc1nc(NC2CC2)cc(-c2cccc(Cl)c2Cl)n1 | 4.59 µM (active) | 2.58 µM (active) | -8.02 | -4.54% | -52.3 | -7.75 |  |
| C/C=C(\C)[C@@H]1C(C)=C[C@@H]2[C@H]([C@@H]1/C=C/C=C/C(=O)O)[C@@H](C)CC[C@@H]2O | 5.05 µM (active) | 4.01 µM (active) |  |  |  |  |  |
| Cc1[nH]c(/C=C2\C(=O)Nc3ccc(S(=O)(=O)N(C)c4cccc(Cl)c4)cc32)c(C)c1C(=O)N1CCN(C)CC1 | 9.16 µM (active) and 5.25 µM (active) | 7.28 µM (active) and 5.25 µM (active) | -10.8 | -2.8% | -49.1 | -9.35 |  |
| C=C1C(=O)OC2/C=C(/C)C3=CC(=O)C(C)(CC(OC(=O)/C(C)=C/COC(C)=O)C12)O3 (configuration not stated) | 1.12 µM (active) | 0.399 µM (active) | -88.1 | 0.139% [at 29.8 µM] | 0.146 | -3.18 |  |
| C/C=C(/C)C(=O)O[C@H]1C=C(CO)C(=O)[C@H](OC(=O)/C(C)=C/CO)[C@H]1C(C)C | 1.79 µM (active) | 1.79 µM (active) | -55.6 | -5.13% | -3.04 | -1.6 |  |
| COc1cc(/C=C2\CCCN([C@@H](C)c3ccc(F)cc3)C2=O)ccc1-n1cnc(C)c1 | 11.5 µM (active) | 12.9 µM (active) | -8.51 |  | -25.5 | -13 | 2.41 µM (active) |
| C[C@]12CC[C@@H]3c4ccc(O)c(O)c4CC[C@H]3[C@@H]1CCC2=O | 18.3 µM (active) | 11.5 µM (active) | -61.7 | -3.15% | -14.2 | -20.6 |  |
| CN(C)CCC(CSc1ccccc1)Nc1ccc(S(=O)(=O)NC(=O)c2ccc(N3CCN(Cc4ccccc4-c4ccc(Cl)cc4)CC3)cc2)cc1[N+](=O)[O-] (configuration not stated) | 0.916 µM (active) | 0.515 µM (active) |  |  |  |  |  |
| Cc1ccc(C)c(-c2cc(C(F)(F)F)nn2-c2ccc(S(N)(=O)=O)cc2)c1 | 20.5 µM (active) | 25.8 µM (active) | -7.64 | -5.49% | -48.6 | -4.27 |  |

— PubChem BioAssay (NCATS)
